In all, about 5,500 compounds went through this assay and about 2,000 (36%) were called active. Another 18% or so got no clear call; they are omitted. Cut-off read from the data, not from the text of the source: active = normalized growth mostly below about 0.91 (no sharp cut-off); inconclusive = no clear call, values can overlap the other calls; inactive = mostly above about 0.92. The list shows a part of the results.
Assay: chemical genetic growth profiling, strain panel (AID 1159580);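 note: tested at 20 µM; growth read once vehicle control cultures reached saturation at 30 °C; 1 = growth at the plate median or of vehicle wells; lower values mean less growth of the strain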
Settings: S. cerevisiae deletion strains, growth OD

Measured: normalized growth

CC1(C)N([O-])[N+](=O)C1(C)Br (stereo not given)
inactive: locus YAL021C, strain ccr4, stronger effect = lower value 0.967 | locus YAL026C, strain drs2, stronger effect = lower value 0.99 | locus YAL030W, strain snc1, stronger effect = lower value 1 | locus YBL061C, strain skt5, stronger effect = lower value 0.981 | locus YBR009C, strain hhf1, stronger effect = lower value 0.995 | locus YBR023C, strain chs3, stronger effect = lower value 0.983 | locus YBR171W, strain sec66, stronger effect = lower value 0.968 | locus YBR231C, strain swc5, stronger effect = lower value 0.988 | locus YBR279W, strain paf1, stronger effect = lower value 0.995 | locus YCL011C, strain gbp2, stronger effect = lower value 0.965 | locus YCL016C, strain dcc1, stronger effect = lower value 0.99 | locus YCL061C, strain MRC1, stronger effect = lower value 1 | locus YCL069W, strain vba3, stronger effect = lower value 0.969 | locus YCR088W, strain abp1, stronger effect = lower value 0.967 | locus YDL005C, strain med2, stronger effect = lower value 0.978 | locus YDL040C, strain nat1, stronger effect = lower value 0.992 | locus YDR001C, strain nth1, stronger effect = lower value 0.987 | locus YDR069C, strain doa4, stronger effect = lower value 0.992 | locus YDR137W, strain rgp1, stronger effect = lower value 1.07 | locus YDR159W, strain sac3, stronger effect = lower value 0.98 | locus YDR195W, strain ref2 0.972 | locus YDR297W, strain sur2, stronger effect = lower value 0.987 | locus YDR334W, strain swr1, stronger effect = lower value 0.969 | locus YDR335W, strain msn5, stronger effect = lower value 0.968 | locus YDR392W, strain spt3, stronger effect = lower value 0.906 | locus YEL003W, strain gim4, stronger effect = lower value 0.984 | locus YEL037C, strain rad23, stronger effect = lower value 0.982 | locus YEL061C, strain CIN8 (second series), stronger effect = lower value 0.973 | locus YER015W, strain faa2, stronger effect = lower value 0.962 | locus YER016W, strain bim1, stronger effect = lower value 0.992 | locus YER111C, strain swi4, stronger effect = lower value 0.996 | locus YER155C, strain BEM2 (second series), stronger effect = lower value 0.974 | locus YFR010W, strain ubp6, stronger effect = lower value 0.979 | locus YGL167C, strain pmr1, stronger effect = lower value 0.987 | locus YGL173C, strain kem1, stronger effect = lower value 0.984 | locus YGL227W, strain vid30, stronger effect = lower value 0.982 | locus YGL240W, strain doc1, stronger effect = lower value 0.994 | locus YGL253W, strain hxk2, stronger effect = lower value 0.982 | locus YHR013C, strain ard1, stronger effect = lower value 0.977 | locus YHR027C, strain rpn1, stronger effect = lower value 0.991 | locus YHR030C, strain SLT2, stronger effect = lower value 0.966 | locus YHR079C, strain IRE1, stronger effect = lower value 0.966 | locus YHR142W, strain chs7, stronger effect = lower value 0.968 | locus YJL092W, strain hpr5, stronger effect = lower value 0.963 | locus YJL095W, strain BCK1 (second series), stronger effect = lower value 0.973 | locus YJL095W, strain BCK1, stronger effect = lower value 0.975 | locus YJL115W, strain asf1, stronger effect = lower value 0.979 | locus YJL129C, strain trk1, stronger effect = lower value 0.976 | locus YJL154C, strain vps35, stronger effect = lower value 0.969 | locus YJL164C, strain tpk1, stronger effect = lower value 0.995 | locus YJL166W, strain qcr8, stronger effect = lower value 0.988 | locus YJL187C, strain SWE1, stronger effect = lower value 1.01 | locus YJR066W, strain TOR1, stronger effect = lower value 0.907 | locus YKL160W, strain elf1, stronger effect = lower value 0.998 | locus YKR026C, strain gcn3, stronger effect = lower value 0.984 | locus YKR091W, strain srl3, stronger effect = lower value 0.995 | locus YLL001W, strain dnm1, stronger effect = lower value 1 | locus YLL026W, stronger effect = lower value 0.986 | locus YLL041C, strain sdh2, stronger effect = lower value 0.99 | locus YLR027C, strain aat2, stronger effect = lower value 1 | locus YLR113W, strain HOG1, stronger effect = lower value 0.993 | locus YLR221C, strain rsa3, stronger effect = lower value 0.985 | locus YLR258W, strain gsy2, stronger effect = lower value 0.985 | locus YLR262C, strain YPT6 (second series), stronger effect = lower value 1.03 | locus YLR320W, strain mms22, stronger effect = lower value 0.985 | locus YLR342W, strain FKS1, stronger effect = lower value 0.978 | locus YLR357W, strain rsc2, stronger effect = lower value 0.999 | locus YLR370C, strain arc18, stronger effect = lower value 0.982 | locus YLR384C, strain iki3, stronger effect = lower value 0.986 | locus YML120C, strain ndi1, stronger effect = lower value 0.984 | locus YMR058W, strain fet3, stronger effect = lower value 0.994 | locus YMR125W, strain sto1, stronger effect = lower value 0.974 | locus YMR129W, stronger effect = lower value 0.992 | locus YMR205C, strain PFK2, stronger effect = lower value 0.998 | locus YMR231W, strain pep5, stronger effect = lower value 0.96 | locus YNL071W, strain lat1, stronger effect = lower value 0.973 | locus YNL183C, strain NPR1, stronger effect = lower value 0.912 | locus YNL209W, strain ssb2, stronger effect = lower value 0.989 | locus YNL248C, strain rpa49, stronger effect = lower value 0.992 | locus YNL322C, strain KRE1 (second series), stronger effect = lower value 0.979 | locus YNR049C, strain mso1, stronger effect = lower value 0.99 | locus YOR001W, strain rrp6, stronger effect = lower value 0.988 | locus YOR070C, strain gyp1, stronger effect = lower value 0.976 | locus YOR080W, strain dia2, stronger effect = lower value 0.985 | locus YOR083W, strain WHI5, stronger effect = lower value 0.994 | locus YOR106W, strain vam3, stronger effect = lower value 0.966 | locus YOR231W, strain MKK1, stronger effect = lower value 0.977 | locus YOR265W, strain rbl2, stronger effect = lower value 0.993 | locus YOR270C, strain vph1, stronger effect = lower value 1.01 | locus YOR290C, strain snf2, stronger effect = lower value 0.987 | locus YPL051W, strain arl3, stronger effect = lower value 0.985 | locus YPL078C, strain atp4, stronger effect = lower value 0.986 | locus YPL106C, strain sse1, stronger effect = lower value 0.977 | locus YPL240C, strain hsp82, stronger effect = lower value 0.97 | locus YPL256C, strain CLN2, stronger effect = lower value 0.956

Source: PubChem BioAssay AID1159580 (chemical genetic matrix, 2015)
